The structures appear in SMILES notation. For some assays here: Measured potencies and affinities stand elsewhere.

What all share (design): scale not given: direction of the effect not stated beside the values
Experiment [1] addresses Protein translocase subunit SecA (Escherichia coli (strain K12)) (UniProt P10408). The experiment in a line: Assay to Identify E. coli SecA ATPase Inhibitors. In kind it is functional. The settings on record: 30 µM.
The target of experiment [2] is T1, Ubiquitin-activating enzyme e1, putative (Leishmania donovani (strain BPK282A1)) (UniProt E9BSI1).
T1 sequence (whole entry): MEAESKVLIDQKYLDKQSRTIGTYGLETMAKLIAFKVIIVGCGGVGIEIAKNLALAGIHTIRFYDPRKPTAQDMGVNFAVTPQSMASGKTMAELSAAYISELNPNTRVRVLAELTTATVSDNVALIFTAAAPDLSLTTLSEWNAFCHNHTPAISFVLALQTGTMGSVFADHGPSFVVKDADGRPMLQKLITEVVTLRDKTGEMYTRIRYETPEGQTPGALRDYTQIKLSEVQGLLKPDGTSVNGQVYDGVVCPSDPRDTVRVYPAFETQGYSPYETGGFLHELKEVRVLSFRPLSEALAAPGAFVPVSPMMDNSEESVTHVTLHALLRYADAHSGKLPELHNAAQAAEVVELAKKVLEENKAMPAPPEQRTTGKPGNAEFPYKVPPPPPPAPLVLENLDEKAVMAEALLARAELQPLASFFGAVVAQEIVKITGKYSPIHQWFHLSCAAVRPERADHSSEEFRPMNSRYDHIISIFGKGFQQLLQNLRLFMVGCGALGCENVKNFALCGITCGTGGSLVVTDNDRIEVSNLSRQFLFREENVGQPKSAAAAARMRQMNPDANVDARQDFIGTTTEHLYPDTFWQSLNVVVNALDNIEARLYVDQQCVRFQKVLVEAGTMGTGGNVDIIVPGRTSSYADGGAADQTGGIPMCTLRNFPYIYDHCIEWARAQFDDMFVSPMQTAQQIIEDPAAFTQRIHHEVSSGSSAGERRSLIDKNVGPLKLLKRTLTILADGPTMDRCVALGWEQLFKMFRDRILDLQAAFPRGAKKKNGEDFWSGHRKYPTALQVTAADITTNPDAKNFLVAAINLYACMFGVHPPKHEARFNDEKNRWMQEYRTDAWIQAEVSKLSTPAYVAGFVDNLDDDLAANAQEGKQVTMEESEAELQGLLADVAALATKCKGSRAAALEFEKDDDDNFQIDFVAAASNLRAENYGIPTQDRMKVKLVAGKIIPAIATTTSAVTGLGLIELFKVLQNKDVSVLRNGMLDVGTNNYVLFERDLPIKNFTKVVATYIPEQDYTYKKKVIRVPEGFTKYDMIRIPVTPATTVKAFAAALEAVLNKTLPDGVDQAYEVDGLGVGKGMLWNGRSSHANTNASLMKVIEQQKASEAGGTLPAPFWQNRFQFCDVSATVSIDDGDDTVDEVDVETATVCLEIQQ
The experiment in a line: Leishmania donovani Ubiquitin Activating Enzyme (LdE1). In kind it is functional. The settings on record: 30 µM.

The target in experiment [3] is AMP-activated protein kinase, AMPK (Homo sapiens) (UniProt P54646+O43741+P54619+Q9UGJ0+Q9Y478+Q13131+Q9UGI9). The experiment in a line: AMP-dependent Kinase enzyme assay. An in vitro enzyme assay that detects ADP turnover that is directly proportional to AMPK activity. This uses naive AMPK that is activated during the assay with MK-8722. The class given is functional. As to conditions: 30 µM.

The target in experiment [4] is Sialic acid-binding Ig-like lectin 9 (Homo sapiens) (UniProt Q9Y336). The experiment in a line: Hs-Siglec9 ALPHAscreen SOP 20170721. As to conditions: 10 µM.
Another experiment has as its system Trypanosoma cruzi. The experiment in a line: Trypanosoma cruzi phosphomannomutase and mannose-1-phosphate guanylyltransferase assay. The class given is functional. The settings on record: 10 µM.
In experiment [5] the target is T2, Arginase-2, mitochondrial (Homo sapiens) (UniProt P78540).
T2 sequence (whole entry): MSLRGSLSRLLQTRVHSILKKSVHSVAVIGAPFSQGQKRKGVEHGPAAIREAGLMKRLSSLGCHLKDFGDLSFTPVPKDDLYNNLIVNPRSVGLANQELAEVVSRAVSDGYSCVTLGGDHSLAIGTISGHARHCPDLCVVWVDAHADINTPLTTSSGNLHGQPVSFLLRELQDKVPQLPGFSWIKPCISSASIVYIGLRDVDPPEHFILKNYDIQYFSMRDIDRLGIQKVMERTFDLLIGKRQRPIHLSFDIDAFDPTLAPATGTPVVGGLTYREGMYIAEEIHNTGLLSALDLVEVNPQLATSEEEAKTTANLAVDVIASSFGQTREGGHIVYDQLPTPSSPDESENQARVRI
The experiment in a line: in vitro enzyme assay to detect the production of urea directly proportional to the activity of Arginase II. Further: in the data most compounds retested in dose-response had high values. In kind it is functional. As to conditions: 33.3 µM.

The target in experiment [6] is T3, Proteasome subunit beta (Trypanosoma cruzi) (UniProt O96673).
T3 sequence (whole entry): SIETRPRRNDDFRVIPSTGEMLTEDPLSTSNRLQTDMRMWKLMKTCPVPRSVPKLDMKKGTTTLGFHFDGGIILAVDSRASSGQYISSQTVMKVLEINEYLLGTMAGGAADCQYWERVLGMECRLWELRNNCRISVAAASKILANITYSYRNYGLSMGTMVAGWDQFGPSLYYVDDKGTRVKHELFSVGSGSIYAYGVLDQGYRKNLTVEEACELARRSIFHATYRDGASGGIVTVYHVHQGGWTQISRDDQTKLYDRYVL
The experiment in a line: Trypanosoma cruzi proteasome chymotrypsin-like activity (TcProtChymo) assay. Further: in the data most compounds retested in dose-response had high values. In kind it is functional. The settings on record: 9.37 µM.

The species entered for another experiment is Homo sapiens. The experiment in a line: To identify inhibition of the IFN signalling (Jak-Stat) pathway via expression of an eGFP reporter gene under the control of an IFN-stimulated response element (ISRE) containing MxA promoter. The class given is functional. The settings on record: 30 µM.
Experiment [7] deals with T4, Tyrosyl-tRNA synthetase, putative (Trypanosoma cruzi (strain CL Brener)) (UniProt Q4DSP6).
T4 sequence (whole entry): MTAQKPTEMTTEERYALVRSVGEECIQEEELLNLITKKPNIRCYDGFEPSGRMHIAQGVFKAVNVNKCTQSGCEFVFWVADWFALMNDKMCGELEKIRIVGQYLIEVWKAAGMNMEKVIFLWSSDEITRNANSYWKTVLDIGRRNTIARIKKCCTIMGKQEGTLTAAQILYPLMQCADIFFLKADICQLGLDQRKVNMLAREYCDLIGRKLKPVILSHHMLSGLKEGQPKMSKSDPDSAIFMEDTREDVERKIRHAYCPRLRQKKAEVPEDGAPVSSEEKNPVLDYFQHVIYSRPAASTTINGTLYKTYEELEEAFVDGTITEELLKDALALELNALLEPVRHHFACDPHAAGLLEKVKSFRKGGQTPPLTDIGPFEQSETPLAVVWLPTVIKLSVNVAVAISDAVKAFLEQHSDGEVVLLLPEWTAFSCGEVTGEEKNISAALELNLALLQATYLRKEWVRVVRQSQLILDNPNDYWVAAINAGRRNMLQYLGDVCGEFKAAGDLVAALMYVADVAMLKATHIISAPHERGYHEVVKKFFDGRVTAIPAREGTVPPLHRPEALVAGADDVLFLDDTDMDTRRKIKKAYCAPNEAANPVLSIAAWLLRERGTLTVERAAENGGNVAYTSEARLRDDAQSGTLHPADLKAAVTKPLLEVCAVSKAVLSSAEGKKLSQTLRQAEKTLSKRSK
The experiment in a line: Trypanosoma cruzi tyrosyl tRNA synthetase (TcYRS) _High Tyrosine SOP. Further: in the data most compounds retested in dose-response had high values. The class given is functional. The settings on record: 30 µM.

Experiment [8] deals with T4, Tyrosyl-tRNA synthetase, putative (Trypanosoma cruzi (strain CL Brener)). The experiment in a line: Trypanosoma cruzi tyrosyl tRNA synthetase (TcYRS) SOP. In kind it is functional. As to conditions: 30 µM.
The target of experiment [9] is Chromo domain-containing protein 1 (Saccharomyces cerevisiae (strain ATCC 204508 / S288c) (Baker's yeast)) (UniProt P32657). The experiment in a line: ScCHD-1 Enzyme Inhibition Assay. Further: in the data most compounds retested in dose-response had high values. The settings on record: 30 µM. The class given is functional.
Chain of Chromo domain-containing protein 1 (Saccharomyces cerevisiae (strain ATCC 204508 / S288c) (Baker's yeast)) (P32657 whole entry, the tested form may be a part): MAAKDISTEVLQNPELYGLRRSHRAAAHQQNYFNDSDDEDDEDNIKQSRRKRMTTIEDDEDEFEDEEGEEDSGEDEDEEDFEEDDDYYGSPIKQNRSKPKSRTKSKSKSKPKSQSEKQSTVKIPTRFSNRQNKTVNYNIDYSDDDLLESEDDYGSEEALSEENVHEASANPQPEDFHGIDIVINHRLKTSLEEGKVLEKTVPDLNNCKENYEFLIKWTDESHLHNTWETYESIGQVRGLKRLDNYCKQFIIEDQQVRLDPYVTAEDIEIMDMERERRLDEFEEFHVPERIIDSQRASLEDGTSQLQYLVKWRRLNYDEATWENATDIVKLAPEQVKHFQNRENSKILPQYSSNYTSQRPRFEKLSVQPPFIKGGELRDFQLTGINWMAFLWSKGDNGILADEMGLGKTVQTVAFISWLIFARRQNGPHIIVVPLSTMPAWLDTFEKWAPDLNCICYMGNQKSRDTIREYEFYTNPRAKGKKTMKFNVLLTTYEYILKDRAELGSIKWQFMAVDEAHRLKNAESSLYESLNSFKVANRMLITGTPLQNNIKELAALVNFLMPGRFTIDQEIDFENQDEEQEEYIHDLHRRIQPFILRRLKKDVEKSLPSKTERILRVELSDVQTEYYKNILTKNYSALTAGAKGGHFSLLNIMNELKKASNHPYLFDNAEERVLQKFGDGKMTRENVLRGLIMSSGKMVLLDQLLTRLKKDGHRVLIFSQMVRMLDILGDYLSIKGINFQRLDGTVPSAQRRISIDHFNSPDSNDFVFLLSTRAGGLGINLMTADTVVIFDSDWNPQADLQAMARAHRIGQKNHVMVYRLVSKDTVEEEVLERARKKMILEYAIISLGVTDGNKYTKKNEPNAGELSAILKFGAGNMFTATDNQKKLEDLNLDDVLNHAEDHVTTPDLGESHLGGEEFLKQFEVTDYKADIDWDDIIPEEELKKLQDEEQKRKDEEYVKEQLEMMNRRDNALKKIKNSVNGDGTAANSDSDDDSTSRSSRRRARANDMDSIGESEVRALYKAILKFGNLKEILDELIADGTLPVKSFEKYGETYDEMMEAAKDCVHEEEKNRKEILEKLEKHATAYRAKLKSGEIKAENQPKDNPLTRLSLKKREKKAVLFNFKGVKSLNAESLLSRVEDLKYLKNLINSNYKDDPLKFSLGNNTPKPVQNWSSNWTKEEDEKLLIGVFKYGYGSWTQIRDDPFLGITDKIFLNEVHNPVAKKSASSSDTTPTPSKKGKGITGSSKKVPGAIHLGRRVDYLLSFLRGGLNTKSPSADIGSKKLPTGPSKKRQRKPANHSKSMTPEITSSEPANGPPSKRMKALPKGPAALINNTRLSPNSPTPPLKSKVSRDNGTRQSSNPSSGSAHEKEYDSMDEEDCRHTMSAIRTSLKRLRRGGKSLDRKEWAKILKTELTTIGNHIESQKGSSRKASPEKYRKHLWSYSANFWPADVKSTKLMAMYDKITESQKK

Chain of Sialic acid-binding Ig-like lectin 9 (Homo sapiens) (Q9Y336 whole entry): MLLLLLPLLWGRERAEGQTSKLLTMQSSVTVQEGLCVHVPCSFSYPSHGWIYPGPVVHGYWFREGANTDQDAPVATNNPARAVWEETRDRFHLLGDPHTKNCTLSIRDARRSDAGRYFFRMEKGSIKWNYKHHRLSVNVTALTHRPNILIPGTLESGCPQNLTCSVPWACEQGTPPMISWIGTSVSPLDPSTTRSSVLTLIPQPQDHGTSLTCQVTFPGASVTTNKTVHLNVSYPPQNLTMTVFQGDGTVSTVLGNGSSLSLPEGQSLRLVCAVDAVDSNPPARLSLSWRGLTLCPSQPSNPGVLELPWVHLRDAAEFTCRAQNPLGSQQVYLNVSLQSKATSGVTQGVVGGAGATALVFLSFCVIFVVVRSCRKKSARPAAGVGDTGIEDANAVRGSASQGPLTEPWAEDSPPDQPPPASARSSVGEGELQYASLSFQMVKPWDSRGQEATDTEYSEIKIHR
Chain of Protein translocase subunit SecA (Escherichia coli (strain K12)) (P10408 whole entry): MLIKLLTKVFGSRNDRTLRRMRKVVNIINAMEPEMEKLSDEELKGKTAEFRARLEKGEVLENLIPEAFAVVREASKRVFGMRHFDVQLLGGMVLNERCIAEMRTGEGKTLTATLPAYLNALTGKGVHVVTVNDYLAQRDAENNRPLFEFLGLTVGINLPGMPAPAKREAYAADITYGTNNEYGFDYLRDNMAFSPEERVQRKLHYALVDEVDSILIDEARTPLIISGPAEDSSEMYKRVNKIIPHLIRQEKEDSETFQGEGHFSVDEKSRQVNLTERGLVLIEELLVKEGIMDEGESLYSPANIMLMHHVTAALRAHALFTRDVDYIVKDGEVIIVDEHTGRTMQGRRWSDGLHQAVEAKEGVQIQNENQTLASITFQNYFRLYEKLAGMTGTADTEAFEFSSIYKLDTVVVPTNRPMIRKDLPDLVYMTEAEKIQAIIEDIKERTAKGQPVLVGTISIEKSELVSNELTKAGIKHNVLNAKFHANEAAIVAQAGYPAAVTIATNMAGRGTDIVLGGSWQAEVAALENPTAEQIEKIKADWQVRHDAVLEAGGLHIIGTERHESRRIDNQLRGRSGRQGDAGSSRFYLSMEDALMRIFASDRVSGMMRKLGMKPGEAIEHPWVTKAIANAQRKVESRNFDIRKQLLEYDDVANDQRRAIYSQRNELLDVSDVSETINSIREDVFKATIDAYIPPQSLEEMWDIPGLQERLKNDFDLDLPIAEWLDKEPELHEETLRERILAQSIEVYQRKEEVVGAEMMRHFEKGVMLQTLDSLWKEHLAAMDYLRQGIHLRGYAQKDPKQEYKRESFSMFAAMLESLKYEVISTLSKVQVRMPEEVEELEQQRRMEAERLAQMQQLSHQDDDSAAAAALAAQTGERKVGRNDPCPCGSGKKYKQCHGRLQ

`CN1CCCN(C[C@@H]2CN(C(=O)CCC3CCCC3)C[C@@H]2CO)CC1`: the Percent Effect in experiment [1] is -5.09%; in experiment [2] it was 7.79%; in [3] it was 1.31%; in experiment [4] it was 18.7%; in the experiment on Trypanosoma cruzi, 4.62%; in [5], -8.28%. Moreover, the Percent Effect in experiment [6] is 3.66%; in the experiment listed under Homo sapiens, -0.683%; in experiment [7], 6.45%; in [8], 11.1%; in experiment [9] it was -3.02%.

On to `Cc1cnn(CC2CCCCN2C(=O)c2ccc3[nH]nnc3c2)c1` (stereo not given), for which the Percent Effect is -3.72% in experiment [1]; 13% in experiment [2]; 5.5% in [3]; 1.47% in experiment [4]; -2.25% in the experiment on Trypanosoma cruzi; 2.32% in [5]. Also, the Percent Effect in experiment [6] was 14.3%; in the experiment filed under Homo sapiens it was 22.2%; in experiment [7] it was 6.67%; in experiment [8], 9.41%; in experiment [9] it was -11.2%.

For the compound `O=C(NCc1cncc2c1CCN(Cc1cccs1)C2)C1CC1`, the Percent Effect in [1] is 1.73%; in [2], 8%; in experiment [3], 3.65%; in experiment [4], -13.1%; in the experiment with Trypanosoma cruzi, -9.65%; in [5], 9.56%. Besides, the Percent Effect in [6] stood at 21.2%; in the experiment filed under Homo sapiens it was 5.35%; in experiment [7] it was 5.32%; in experiment [8] it was 6.41%; in experiment [9] it was 0.102%.

Consider `Cc1nc(COCc2cnc3n2CCN(CC2CCC2)C3C)cs1` (stereo not given), for which the Percent Effect in experiment [1] is -1.98%; in experiment [2], -2.67%; in experiment [3], -6.08%; in [4], 4.28%; in the experiment with Trypanosoma cruzi, 8.11%; in experiment [5], -56.8%. In addition, the Percent Effect in [6] was 12.7%; in the experiment filed under Homo sapiens it was -20.7%; in experiment [7], -1.04%; in experiment [8], 7.5%; in [9], -4.06%.

As to `O=C(CCNC(=O)C1CCCC1)NCc1ccccc1Cn1cncn1`, the Percent Effect was -3.71% in experiment [1]; 31.6% in [2]; 0.311% in [3]; -9.83% in experiment [4]; -1.96% in the experiment on Trypanosoma cruzi; -2.52% in [5]. In addition, the Percent Effect in [6] was found to be 7.87%; in the experiment listed under Homo sapiens it was 1.98%; in experiment [7], 6.4%; in [8] it was 18.5%; in [9], 0.0492%.

On to `Cc1oc(C(=O)O)cc1S(=O)(=O)Nc1cc(Cl)ccc1F`, for which the Percent Effect in experiment [1] was -4.85%; in experiment [2], 5.2%; in experiment [3], -3.17%; in [4], 6.3%; in the experiment on Trypanosoma cruzi, 0.374%; in experiment [5], -1.42%. For the same compound, the Percent Effect is -6.59% in [6]; 2.33% in the experiment listed under Homo sapiens; 3.88% in experiment [7]; 2.44% in experiment [8]; -4.3% in [9].

Consider `CC(C)C(C(=O)N1CCC(Nc2cccnn2)CC1)n1cncn1` (stereo not given), for which the Percent Effect in experiment [1] was -0.999%; in experiment [2], -2.7%; in [3] it was -4.26%; in experiment [4] it was 1.29%; in the experiment with Trypanosoma cruzi, -6.51%; in experiment [5], 1.2%. For the same compound, the Percent Effect in experiment [6] is 5.59%; in the experiment filed under Homo sapiens, 9.97%; in experiment [7], 0.493%; in experiment [8] it was -1.24%; in experiment [9] it was -1.75%.

For `CN(Cc1nc(N)c2ccccc2n1)C1CCCN(c2cccnn2)C1` (stereo not given), the Percent Effect in experiment [1] is -4.12%; in experiment [2], -5.2%; in [3], -10.2%; in [4], 5.86%; in the experiment on Trypanosoma cruzi it was 7.49%; in [5], -1.07%. Also, the Percent Effect in experiment [6] was 13.3%; in the experiment filed under Homo sapiens it was -0.131%; in experiment [7] it was 9.71%; in experiment [8], 14.6%; in experiment [9] it was -9.67%.

Regarding `COCCC(=O)N1CCN(C)c2ncccc2C1`, the Percent Effect in experiment [1] was -4.6%; in experiment [2] it was 2.6%; in [3], 1%; in experiment [4], 7.83%; in the experiment on Trypanosoma cruzi, -2.06%; in experiment [5], -1.38%. For the same compound, the Percent Effect in experiment [6] turned out to be 3.83%; in the experiment listed under Homo sapiens, 2.13%; in [7] it was 5.38%; in [8] it was 6.17%; in experiment [9], 2.1%.

Consider `CN1CCN(C(=O)c2cncc(CC3CCCN(C)C3)c2)CC1` (stereo not given), for which the Percent Effect in experiment [1] is -3.41%; in experiment [2], 9.46%; in experiment [3], 5.47%; in [4], 12%; in the experiment on Trypanosoma cruzi it was -8.3%; in experiment [5] it was -7.66%. Further, the Percent Effect in experiment [6] is 12%; in the experiment filed under Homo sapiens it was 15.9%; in experiment [7], 1.07%; in [8], 1.3%; in experiment [9], -9.97%.

For the origin of these results see ChEMBL document CHEMBL3988442, “University of Dundee, Small-Polar-MMV Screening Library” (2021).
